Laboratory results as given in ChEMBL document CHEMBL1961873, “Compounds: GSK PKIS; Assays: Nanosyn kinase panel” (2012).

What follows are compounds tested against Receptor-type tyrosine-protein kinase FLT3 (Homo sapiens) (UniProt P36888). Conditions: at 0.1 µM.
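Further: mean inhibition value from the GSK PKIS kinase screening set, with the assay run by Nanosyn.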

Receptor-type tyrosine-protein kinase FLT3 (Homo sapiens), sequence (P36888 whole entry): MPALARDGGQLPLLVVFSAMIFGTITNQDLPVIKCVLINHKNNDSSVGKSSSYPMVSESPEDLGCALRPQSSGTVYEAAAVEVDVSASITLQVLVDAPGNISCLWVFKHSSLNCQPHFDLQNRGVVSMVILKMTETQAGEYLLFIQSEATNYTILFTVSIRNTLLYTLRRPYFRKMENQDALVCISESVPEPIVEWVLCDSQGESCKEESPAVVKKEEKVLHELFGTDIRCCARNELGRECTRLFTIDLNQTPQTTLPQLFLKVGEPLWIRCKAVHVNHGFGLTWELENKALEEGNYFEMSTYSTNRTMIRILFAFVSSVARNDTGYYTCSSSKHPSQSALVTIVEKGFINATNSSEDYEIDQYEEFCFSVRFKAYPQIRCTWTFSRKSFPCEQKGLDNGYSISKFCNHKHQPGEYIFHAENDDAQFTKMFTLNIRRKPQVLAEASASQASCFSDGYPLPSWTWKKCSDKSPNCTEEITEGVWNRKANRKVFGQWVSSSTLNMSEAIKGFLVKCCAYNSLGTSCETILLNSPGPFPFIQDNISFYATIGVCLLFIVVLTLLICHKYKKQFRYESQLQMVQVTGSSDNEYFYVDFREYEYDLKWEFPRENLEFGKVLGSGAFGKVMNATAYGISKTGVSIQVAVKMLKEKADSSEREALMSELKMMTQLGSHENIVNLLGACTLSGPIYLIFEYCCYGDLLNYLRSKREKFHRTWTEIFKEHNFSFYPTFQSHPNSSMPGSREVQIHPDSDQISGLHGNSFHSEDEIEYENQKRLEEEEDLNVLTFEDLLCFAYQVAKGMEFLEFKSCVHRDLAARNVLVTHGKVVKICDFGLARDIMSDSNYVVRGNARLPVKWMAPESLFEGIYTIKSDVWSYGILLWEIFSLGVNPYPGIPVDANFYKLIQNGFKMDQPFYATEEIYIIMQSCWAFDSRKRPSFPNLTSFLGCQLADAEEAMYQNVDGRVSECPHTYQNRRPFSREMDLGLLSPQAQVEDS

| SMILES | inhibition |
| --- | --- |
| Fc1cccc(COc2ccc(Nc3ncnc4sc(-c5cccs5)cc34)cc2Cl)c1 | 0.38% |
| CC1=C(C(=O)Nc2ccc3[nH]ncc3c2)C(c2ccc(F)cc2)NC(=O)N1 (centres undefined) | 0.82% |
| CCn1c(-c2nonc2N)nc2c(N3CCCC3)nccc21 | -0.78% |
| NS(=O)(=O)c1ccc(N/N=C2\C(=O)Nc3ccc(C(=O)NCCc4c[nH]cn4)cc32)cc1 | 7.03% |
| CC(C)=Cc1cccc2c1/C(=N/Nc1ccc(S(N)(=O)=O)cc1)C(=O)N2 | 6.79% |
| COc1cc2ncn(-c3cc(O[C@H](C)c4ccccc4Cl)c(C(N)=O)s3)c2cc1OC | 6.07% |
| COc1cc2ncn(-c3cc(O[C@@H](C)c4ccccc4Cl)c(C(N)=O)s3)c2cc1OC | 5.29% |
| Fc1cccc(COc2ccc(Nc3ncnc4cc(-c5ccc[nH]5)sc34)cc2Cl)c1 | -0.44% |
| CN1CCC(C(=O)Nc2n[nH]c3nnc(-c4ccccc4)cc23)CC1 | 2.28% |
| Cn1cc(C=C2C(=O)Nc3cccnc32)c2ccccc21 | 20.3% |
| COc1ccc(-c2nn3ncccc3c2-c2ccnc(Nc3ccc(Cl)c(C(F)(F)F)c3)n2)cc1 | -0.69% |
| NC(=O)c1cccc(Nc2nccc(Nc3cccc4[nH]ncc34)n2)c1 | 6.63% |
| COc1ccc(-c2ccncc2)cc1C(N)=O | 5.04% |
| CS(=O)(=O)CCN(CC#N)Cc1ccc(-c2ccc3ncnc(Nc4ccc(OCc5cccc(F)c5)c(Cl)c4)c3c2)o1 | -0.67% |
| CNC(=O)c1cncc(/C=C/c2c(Cl)cccc2Cl)c1 | -0.33% |
| CCn1c(-c2nonc2N)nc2c(C#CC(C)(C)O)nc(CN3CCCC3)cc21 | -1.67% |
| COc1ccccc1Nc1ncc(-c2ccccc2)o1 | 61% |

| SMILES | inhibition |
| --- | --- |
| Cc1nn(C)c2cc(N(C)c3ccnc(Nc4cccc(S(N)(=O)=O)c4)n3)ccc12 | 2.69% |
| CCn1c(-c2nonc2N)nc2cncc(C(=O)N3CC[C@H](N)C3)c21 | 1.58% |
| O=C(Nc1n[nH]c2nc(-c3ccco3)c(Br)cc12)C1CC1 | 1.23% |
| COc1ccc(-c2coc3ncnc(N)c23)cc1 | 2.97% |
| O=C1NC(=O)C(c2cccc(Cl)c2)=C1Nc1ccc(O)c(Cl)c1 | -1.02% |
| CS(=O)(=O)CCNCc1ccc(-c2ccc3ncnc(Nc4ccc(OCc5cccc(F)c5)c(C(F)(F)F)c4)c3c2)o1 | 1% |
| O=C1NC(=O)C(c2ccccc2Cl)=C1Nc1cccc(O)c1 | 2.15% |
| COc1cc2ncn(-c3cc(OCc4ccccc4Cl)c(C(N)=O)s3)c2cc1OC | 0.85% |
| Nc1ncnc2occ(-c3ccc(NC(=O)Nc4cccc(C(F)(F)F)c4)cc3)c12 | 85.3% |
| COc1cc(C=NNc2ncnc3c2cnn3-c2ccccc2)ccc1O | 15.6% |
| CC1=C(C(=O)Nc2ccc3[nH]ncc3c2)C(c2ccc(Cl)c(Cl)c2)CC(=O)N1 (centres undefined) | 1.43% |
| NC(=O)c1ccc(-c2nc(-c3ccccn3)c(-c3ccc4c(c3)OCO4)[nH]2)cc1 | 1.89% |
| COc1cccc(-n2ncc3c(N/N=C/c4cccc(F)c4)ncnc32)c1 | 0.44% |
| Cc1nnc(-c2ccc(C)c(-c3ccc(C(=O)Nc4cccc(C#N)c4)cc3)c2)o1 | -0.61% |
| N#Cc1c(NC(=O)c2cccc3ccccc23)sc2c1CCCC2 | 2.28% |
| Cc1ccc(NC(=O)c2ccnc(N3CCCC3)c2)cc1-c1ccc(C(=O)NCC2CC2)cc1 | 1.08% |
| COc1cc2ncn(-c3cc(OCc4ccccc4C(F)(F)F)c(C(N)=O)s3)c2cc1OC | 0.06% |
